These results are taken from PubChem BioAssay (EPA / NIEHS).

A word on the AC50: it is the concentration giving half of the maximal activity seen.

In assay [1] the target is GAL4 Transcription Factor (Internal Marker), GAL4 (gene 855828) (UniProt P04386). Briefly: ATG_GAL4_XSP2: Attagene TRANS-FACTORIAL Multi-Species (XSP2) HepG2 Assay for GAL4 Transcription Factor (Internal Marker) (AID 2283814).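 Further: GAL4 reporter mRNA background control in MRTU transfected cells not a receptor target.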 In a few lines: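 HepG2 cells transiently transfected with GAL4-UAS reporter units, stimulated with 3 nM 6-alpha-fluorotestosterone plus 1.5 nM norgestrel, dosed 24 h. Reporter mRNA by RT-PCR/capillary electrophoresis; gain-of-signal fit versus DMSO, background control.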
GAL4 Transcription Factor (Internal Marker), GAL4 (gene 855828), sequence (P04386 whole entry, looked up, the tested form may be a part): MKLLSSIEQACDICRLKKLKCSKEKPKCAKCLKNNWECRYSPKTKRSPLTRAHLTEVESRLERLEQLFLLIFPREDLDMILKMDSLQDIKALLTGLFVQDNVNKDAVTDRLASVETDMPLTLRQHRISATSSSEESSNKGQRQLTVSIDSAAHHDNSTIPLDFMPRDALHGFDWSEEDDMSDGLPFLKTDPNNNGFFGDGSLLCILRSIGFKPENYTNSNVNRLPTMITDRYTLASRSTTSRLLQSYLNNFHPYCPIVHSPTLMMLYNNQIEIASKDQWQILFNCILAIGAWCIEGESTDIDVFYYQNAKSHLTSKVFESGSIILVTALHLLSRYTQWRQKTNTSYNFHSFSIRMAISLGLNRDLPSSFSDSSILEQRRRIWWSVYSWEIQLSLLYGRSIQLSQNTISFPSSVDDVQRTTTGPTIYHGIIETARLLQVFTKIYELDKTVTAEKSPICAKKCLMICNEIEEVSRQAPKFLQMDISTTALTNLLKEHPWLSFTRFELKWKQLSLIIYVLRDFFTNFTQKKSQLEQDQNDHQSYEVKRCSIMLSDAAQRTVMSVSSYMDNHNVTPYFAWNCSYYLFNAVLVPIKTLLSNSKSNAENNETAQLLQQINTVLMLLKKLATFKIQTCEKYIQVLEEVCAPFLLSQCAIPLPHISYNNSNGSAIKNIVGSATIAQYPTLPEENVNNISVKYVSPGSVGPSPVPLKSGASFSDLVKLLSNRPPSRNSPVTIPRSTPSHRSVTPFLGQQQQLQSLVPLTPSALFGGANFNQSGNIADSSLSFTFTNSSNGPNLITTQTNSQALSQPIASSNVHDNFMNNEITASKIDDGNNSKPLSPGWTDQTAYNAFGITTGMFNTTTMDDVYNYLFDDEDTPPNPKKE

Assay [2] concerns the target zebrafish Estrogen Receptor (ER1), esr1 (gene 259252) (UniProt P57717). The assay is described as follows: ATG_zfER1_XSP2: Attagene TRANS-FACTORIAL Multi-Species (XSP2) HepG2 Assay for zebrafish Estrogen Receptor (ER1) (AID 2283816). In a few lines: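 HepG2 cells transiently transfected with a GAL4-UAS reporter and a chimeric zebrafish ER1-Gal4 construct, dosed 24 h. Reporter mRNA quantified by RT-PCR, labelling, HpaI digestion and capillary electrophoresis, relative to DMSO.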

Assay [3] has as its target chicken Estrogen Receptor (ERa), ESR1 (gene 396099) (UniProt P06212). Briefly: ATG_chERa_XSP2: Attagene TRANS-FACTORIAL Multi-Species (XSP2) HepG2 Assay for chicken Estrogen Receptor (ERa) (AID 2283817).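 Further: actives raise reporter signal above DMSO so AC50 reflects ER activation.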 In a few lines:
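HepG2 cells transiently transfected with multiplexed GAL4-UAS reporter units expressing chimeric chicken ERa-Gal4; 24 h compound exposure. Reporter mRNA measured by RT-PCR with 6-FAM labelling, HpaI digestion and capillary electrophoresis; gain-of-signal fitted versus DMSO.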

The test system of assay [4] is zebrafish Estrogen Receptor (ER2a), gene 317734. Briefly: ATG_zfER2a_XSP2: Attagene TRANS-FACTORIAL Multi-Species (XSP2) HepG2 Assay for zebrafish Estrogen Receptor (ER2a) (AID 2283818).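 Further: hits raise reporter mRNA so AC50 reflects activation of zebrafish ER2a.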 In a few lines: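 HepG2 cells transiently transfected with GAL4-UAS reporter units and chimeric zebrafish ER2a-Gal4, exposed 24 h; medium contains 3 nM 6-alpha-fluorotestosterone and 1.5 nM norgestrel. Reporter mRNA quantified by RT-PCR, HpaI digestion, capillary electrophoresis; gain versus DMSO.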

Assay [5] can be described thus: ATG_M_19_XSP2: Attagene TRANS-FACTORIAL Multi-Species (XSP2) HepG2 Assay for M32 Transcription Factor (Internal Marker) (AID 2283822). A digest of the protocol: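 Internal background marker in a multi-species nuclear receptor TRANS panel: transfected HepG2 cells exposed 24 h, with 3 nM 6-alpha-fluorotestosterone and 1.5 nM norgestrel present. Readout is RT-PCR of reporter transcripts resolved by capillary electrophoresis, gain-of-signal versus DMSO.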

Assay [6] deals with zebrafish Estrogen Receptor (ER2b), gene 317733. The assay is described as follows: ATG_zfER2b_XSP2: Attagene TRANS-FACTORIAL Multi-Species (XSP2) HepG2 Assay for zebrafish Estrogen Receptor (ER2b) (AID 2283823).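 Further: fitted upward as reporter gain over DMSO so potency reflects activation.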 A digest of the protocol:
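Cells used were HepG2, transiently transfected with chimeric nuclear receptor-Gal4 reporter units. After 24 h of chemical treatment, reporter transcripts were amplified by RT-PCR, labelled and sized by capillary electrophoresis, with induction analysed relative to DMSO.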

In assay [7] the target is Estrogen receptor (Homo sapiens) (UniProt P03372). The assay is described as follows: ATG_hERa_XSP2: Attagene TRANS-FACTORIAL Multi-Species (XSP2) HepG2 Assay for human Estrogen Receptor (ERa) (AID 2283827). In a few lines: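 HepG2 cells transiently transfected with multiplexed GAL4-UAS reporters driven by chimeric receptor-Gal4 proteins, dosed 24 h with 3 nM 6-alpha-fluorotestosterone and 1.5 nM norgestrel present. Reporter mRNA by RT-PCR and capillary electrophoresis; gain-of-signal fit versus DMSO.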
Estrogen receptor (Homo sapiens), sequence (P03372 whole entry, looked up, the tested form may be a part): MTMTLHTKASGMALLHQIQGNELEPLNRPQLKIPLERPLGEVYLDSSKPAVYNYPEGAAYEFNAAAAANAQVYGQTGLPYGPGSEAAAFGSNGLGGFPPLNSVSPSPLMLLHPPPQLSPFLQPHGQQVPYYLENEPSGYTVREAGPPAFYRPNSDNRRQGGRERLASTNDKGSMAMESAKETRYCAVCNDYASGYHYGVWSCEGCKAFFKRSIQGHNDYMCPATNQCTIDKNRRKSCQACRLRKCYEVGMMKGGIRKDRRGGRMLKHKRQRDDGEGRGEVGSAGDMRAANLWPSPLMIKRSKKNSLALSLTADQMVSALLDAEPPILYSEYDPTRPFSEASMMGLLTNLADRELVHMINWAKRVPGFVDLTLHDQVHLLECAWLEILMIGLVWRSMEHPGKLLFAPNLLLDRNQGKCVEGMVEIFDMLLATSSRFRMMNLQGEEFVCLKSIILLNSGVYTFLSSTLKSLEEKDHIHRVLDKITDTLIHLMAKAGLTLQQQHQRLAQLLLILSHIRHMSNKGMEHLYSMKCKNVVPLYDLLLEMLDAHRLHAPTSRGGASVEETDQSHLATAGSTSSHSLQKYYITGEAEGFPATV

Assay [8] concerns frog Estrogen Receptor (ER2), gene 100174814. The assay is described as follows: ATG_frER2_XSP2: Attagene TRANS-FACTORIAL Multi-Species (XSP2) HepG2 Assay for frog Estrogen Receptor (ER2) (AID 2283828). In a few lines: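 Human liver HepG2, transient MRTU transfection (TRANS format, exogenous NR–Gal4). 24 h cpd exposure. Total RNA → RT → PCR → FAM label → HpaI cut → CE. Positive direction vs DMSO.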

Assay [9] addresses Peroxisome proliferator-activated receptor gamma (Homo sapiens) (UniProt P37231). Briefly: ATG_hPPARg_XSP2: Attagene TRANS-FACTORIAL Multi-Species (XSP2) HepG2 Assay for human Peroxisome Proliferator-activated Receptor gamma (PPARg) (AID 2283829).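 Further: actives raise reporter mRNA above DMSO so AC50 reflects PPARg activation.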 A digest of the protocol: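 After transfecting HepG2 with GAL4-UAS reporter constructs, cells are dosed for 24 h; total RNA is reverse-transcribed, PCR-amplified, FAM-labeled, HpaI-digested and resolved by capillary electrophoresis. Activity is measured as mRNA induction relative to DMSO.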

In assay [10] the target is zebrafish Thyroid Hormone Receptor alpha (TRa), thraa (gene 30670) (UniProt Q98867). The assay is described as follows: ATG_zfTRa_XSP2: Attagene TRANS-FACTORIAL Multi-Species (XSP1) HepG2 Assay for zebrafish Thyroid Hormone Receptor alpha (TRa) (AID 2283832).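 Further: actives raise zebrafish TRa-Gal4 reporter transcript above DMSO baseline.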 A digest of the protocol: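 Transient transfection of human HepG2 with GAL4-UAS reporter units, then 24 h chemical treatment. RNA isolated, reverse-transcribed, PCR-amplified, FAM-labelled, HpaI-digested and run on capillary electrophoresis. Gain-of-signal relative to DMSO.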
zebrafish Thyroid Hormone Receptor alpha (TRa), thraa (gene 30670), sequence (Q98867 whole entry, looked up, the tested form may be a part): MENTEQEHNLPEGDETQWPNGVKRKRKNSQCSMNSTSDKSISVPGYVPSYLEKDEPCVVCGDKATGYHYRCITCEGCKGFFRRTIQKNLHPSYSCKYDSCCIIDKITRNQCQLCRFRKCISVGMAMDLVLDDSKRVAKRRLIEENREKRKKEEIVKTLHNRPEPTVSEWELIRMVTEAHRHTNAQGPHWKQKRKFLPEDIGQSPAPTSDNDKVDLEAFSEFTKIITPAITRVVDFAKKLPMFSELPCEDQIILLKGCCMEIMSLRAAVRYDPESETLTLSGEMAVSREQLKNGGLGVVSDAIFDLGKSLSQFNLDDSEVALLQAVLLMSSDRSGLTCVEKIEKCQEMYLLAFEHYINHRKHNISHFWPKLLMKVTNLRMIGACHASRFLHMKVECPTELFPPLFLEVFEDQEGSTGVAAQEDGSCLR

Assay [11] has as its system turtle Thyroid Hormone Receptor, alpha (TRa), gene 101949057. Briefly: ATG_trTRa_XSP2: Attagene TRANS-FACTORIAL Multi-Species (XSP1) HepG2 Assay for turtle Thyroid Hormone Receptor, alpha (TRa) (AID 2283834).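 Further: hits raise reporter mRNA over the DMSO baseline so AC50 marks activators.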 In a few lines: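 Transfection of HepG2 with multiple reporter transcription units, then chemical dosing for 24 h. Total RNA was reverse-transcribed, reporter sequences PCR-amplified and FAM-labelled, then sized by capillary electrophoresis. DMSO served as baseline.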

Assay [12] is described as follows: ATG_M_61_XSP2: Attagene TRANS-FACTORIAL Multi-Species (XSP2) HepG2 Assay for M61 Transcription Factor (Internal Marker) (AID 2283835; active means hit-call score of the fitted dose curve at least 0.9, where 1 is the maximum; inactive means score below 0.9;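 further: active means a rise in signal above the DMSO baseline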). A digest of the protocol: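 HepG2 cells transiently transfected with multiple GAL4-UAS reporter units; 3 nM 6-alpha-fluorotestosterone and 1.5 nM norgestrel present to stimulate androgen receptor. After 24 h compound exposure, reporter mRNA measured by RT-PCR and capillary electrophoresis fluorescence, gain-of-signal versus DMSO baseline.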

Assay [13] addresses zebrafish Thyroid Hormone Receptor beta (TRb), thrb (gene 30607) (UniProt Q9PVE4). Briefly: ATG_zfTRb_XSP2: Attagene TRANS-FACTORIAL Multi-Species (XSP1) HepG2 Assay for zebrafish Thyroid Hormone Receptor beta (TRb) (AID 2283836). In a few lines: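 Human liver HepG2, transient MRTU transfection (NR-Gal4 chimeras, GAL4-UAS reporters); 24 h compound exposure; total RNA → oligo(dT) RT → PCR → 6-FAM label → HpaI cut → CE fluorescence. DMSO = negative control/baseline.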

Assay [14] concerns chicken Androgen Receptor (AR), gene 422165. Briefly: ATG_chAR_XSP2: Attagene TRANS-FACTORIAL Multi-Species (XSP2) HepG2 Assay for chicken Androgen Receptor (AR) (AID 2283819).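 Further: hits raise reporter mRNA above DMSO so potency is for activation.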 In a few lines:
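HepG2 cells transiently transfected with chicken AR–GAL4 chimeric reporter constructs, stimulated with 3 nM 6-alpha-fluorotestosterone plus 1.5 nM norgestrel, dosed 24 h. Reporter mRNA quantified by RT-PCR and capillary electrophoresis; gain of signal fitted versus DMSO.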

Assay [15] relates to frog Androgen Receptor (AR), gene 399456. The assay is described as follows: ATG_frAR_XSP2: Attagene TRANS-FACTORIAL Multi-Species (XSP2) HepG2 Assay for frog Androgen Receptor (AR) (AID 2283824).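 Further: actives raise reporter signal above DMSO so AC50 reflects agonist-like induction.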 In a few lines: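 HepG2 cells transiently transfected with GAL4-UAS reporter units and frog (Xenopus laevis) AR-Gal4 chimera; reporter mRNA measured 24 h after dosing by RT-PCR and capillary electrophoresis. Gain of signal fitted relative to DMSO baseline.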

Assay [16] addresses mouse Peroxisome Proliferator-activated Receptor gamma (PPARg), Pparg (gene 19016) (UniProt P37238). Briefly: ATG_mPPARg_XSP2: Attagene TRANS-FACTORIAL Multi-Species (XSP2) HepG2 Assay for mouse Peroxisome Proliferator-activated Receptor gamma (PPARg) (AID 2283830).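 Further: hits are gains in reporter mRNA above DMSO so AC50 marks activation.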 A digest of the protocol:
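HepG2 cells transiently transfected with GAL4-UAS reporter units for chimeric NR-Gal4 proteins including mouse PPARg, exposed 24 h; medium contained 3 nM 6-alpha-fluorotestosterone and 1.5 nM norgestrel. Reporter mRNA quantified by RT-PCR, HpaI digestion and capillary electrophoresis, vs DMSO.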

For assay [17], the system named is turtle Androgen Receptor (AR), gene 101947425. The assay is described as follows: ATG_trAR_XSP2: Attagene TRANS-FACTORIAL Multi-Species (XSP2) HepG2 Assay for turtle Androgen Receptor (AR) (AID 2283815). A digest of the protocol:
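HepG2 cells transiently transfected with GAL4-UAS reporter units for chimeric NR-Gal4 receptors; 24 h dosing in presence of 3 nM 6-alpha-fluorotestosterone and 1.5 nM norgestrel. Reporter mRNA by RT-PCR and capillary electrophoresis, gain of signal versus DMSO.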

In assay [18] the target is human Androgen Receptor (AR), AR (gene 367) (UniProt P10275). The assay is described as follows: ATG_hAR_XSP2: Attagene TRANS-FACTORIAL Multi-Species (XSP2) HepG2 Assay for human Androgen Receptor (AR) (AID 2283820). In a few lines: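 HepG2 cells transiently transfected with GAL4-UAS reporter units driven by chimeric NR-Gal4 proteins, stimulated with 3 nM 6-alpha-fluorotestosterone plus 1.5 nM norgestrel. Reporter mRNA quantified 24 h after dosing by RT-PCR and capillary electrophoresis; gain-of-signal versus DMSO.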

The subject of assay [19] is zebrafish Peroxisome Proliferator-activated Receptor gamma (PPARg), gene 557037. Briefly: ATG_zfPPARg_XSP2: Attagene TRANS-FACTORIAL Multi-Species (XSP2) HepG2 Assay for zebrafish Peroxisome Proliferator-activated Receptor gamma (PPARg) (AID 2283833).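 Further: actives increase reporter signal over DMSO so AC50 reflects activation.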 A digest of the protocol: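 Multi-species TRANS format in HepG2, 24 h dosing; medium also contained 3 nM 6-alpha-fluorotestosterone and 1.5 nM norgestrel to stimulate androgen receptor. Zebrafish PPARg-GAL4 induced reporter mRNA was measured by RT-PCR/capillary electrophoresis.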

Where “and” joins values, the source holds several entries; their conditions need not be identical. Equal entries are not always repeated. Records with an inconclusive call do not appear. Some structures have more than one record in an assay (separate samples or runs), and their calls can disagree. Calls of active or inactive are those of the source. How the source made its calls, unless noted: active means hit-call score of the fitted dose curve at least 0.9, where 1 is the maximum; inconclusive means response in the unintended direction; inactive means score below 0.9.

chicken Estrogen Receptor (ERa), ESR1 (gene 396099), sequence (P06212 whole entry, looked up, the tested form may be a part): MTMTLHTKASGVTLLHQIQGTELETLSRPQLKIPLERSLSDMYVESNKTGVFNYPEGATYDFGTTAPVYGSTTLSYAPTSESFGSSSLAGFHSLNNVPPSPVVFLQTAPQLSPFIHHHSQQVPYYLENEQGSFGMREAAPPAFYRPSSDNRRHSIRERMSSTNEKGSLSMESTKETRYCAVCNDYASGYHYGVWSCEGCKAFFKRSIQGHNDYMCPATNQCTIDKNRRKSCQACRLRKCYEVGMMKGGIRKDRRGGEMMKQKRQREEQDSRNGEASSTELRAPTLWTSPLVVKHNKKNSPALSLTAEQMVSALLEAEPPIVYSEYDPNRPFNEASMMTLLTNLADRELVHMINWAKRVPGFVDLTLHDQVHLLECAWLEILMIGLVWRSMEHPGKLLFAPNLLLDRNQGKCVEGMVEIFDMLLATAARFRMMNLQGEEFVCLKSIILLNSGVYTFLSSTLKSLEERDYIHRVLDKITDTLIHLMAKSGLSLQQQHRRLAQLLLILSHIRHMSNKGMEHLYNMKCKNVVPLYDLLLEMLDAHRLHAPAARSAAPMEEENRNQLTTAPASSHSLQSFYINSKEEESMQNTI
zebrafish Estrogen Receptor (ER1), esr1 (gene 259252), sequence (P57717 whole entry, looked up, the tested form may be a part): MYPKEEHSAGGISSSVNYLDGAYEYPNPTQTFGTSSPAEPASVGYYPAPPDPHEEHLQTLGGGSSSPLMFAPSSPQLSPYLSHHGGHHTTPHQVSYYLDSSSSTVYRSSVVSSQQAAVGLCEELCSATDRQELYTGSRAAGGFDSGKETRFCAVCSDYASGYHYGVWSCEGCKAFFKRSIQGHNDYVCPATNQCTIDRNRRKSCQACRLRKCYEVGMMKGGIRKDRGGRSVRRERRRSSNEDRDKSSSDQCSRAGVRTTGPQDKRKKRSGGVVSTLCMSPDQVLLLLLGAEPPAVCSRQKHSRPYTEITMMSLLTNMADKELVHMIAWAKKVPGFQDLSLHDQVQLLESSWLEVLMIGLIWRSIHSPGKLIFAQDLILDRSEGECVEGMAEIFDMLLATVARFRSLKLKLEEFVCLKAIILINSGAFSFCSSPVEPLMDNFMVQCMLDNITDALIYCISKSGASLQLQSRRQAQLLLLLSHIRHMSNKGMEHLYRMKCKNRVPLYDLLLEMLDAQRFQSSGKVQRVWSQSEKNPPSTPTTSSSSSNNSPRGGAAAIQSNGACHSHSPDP
mouse Peroxisome Proliferator-activated Receptor gamma (PPARg), Pparg (gene 19016), sequence (P37238 whole entry, looked up, the tested form may be a part): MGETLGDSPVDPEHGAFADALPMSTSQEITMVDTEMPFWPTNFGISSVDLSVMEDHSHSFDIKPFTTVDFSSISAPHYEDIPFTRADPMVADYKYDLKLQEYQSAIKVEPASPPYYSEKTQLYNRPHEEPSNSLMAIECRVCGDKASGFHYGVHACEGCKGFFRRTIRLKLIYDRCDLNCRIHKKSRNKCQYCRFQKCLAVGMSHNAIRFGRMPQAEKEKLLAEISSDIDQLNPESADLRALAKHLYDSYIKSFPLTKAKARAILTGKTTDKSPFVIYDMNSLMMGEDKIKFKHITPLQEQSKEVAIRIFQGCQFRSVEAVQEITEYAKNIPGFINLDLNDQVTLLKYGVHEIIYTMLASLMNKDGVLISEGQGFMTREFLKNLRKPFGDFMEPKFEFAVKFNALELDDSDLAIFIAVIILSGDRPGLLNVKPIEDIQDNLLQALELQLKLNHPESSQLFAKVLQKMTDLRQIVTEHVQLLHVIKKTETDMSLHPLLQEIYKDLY
Peroxisome proliferator-activated receptor gamma (Homo sapiens), sequence (P37231 whole entry, looked up, the tested form may be a part): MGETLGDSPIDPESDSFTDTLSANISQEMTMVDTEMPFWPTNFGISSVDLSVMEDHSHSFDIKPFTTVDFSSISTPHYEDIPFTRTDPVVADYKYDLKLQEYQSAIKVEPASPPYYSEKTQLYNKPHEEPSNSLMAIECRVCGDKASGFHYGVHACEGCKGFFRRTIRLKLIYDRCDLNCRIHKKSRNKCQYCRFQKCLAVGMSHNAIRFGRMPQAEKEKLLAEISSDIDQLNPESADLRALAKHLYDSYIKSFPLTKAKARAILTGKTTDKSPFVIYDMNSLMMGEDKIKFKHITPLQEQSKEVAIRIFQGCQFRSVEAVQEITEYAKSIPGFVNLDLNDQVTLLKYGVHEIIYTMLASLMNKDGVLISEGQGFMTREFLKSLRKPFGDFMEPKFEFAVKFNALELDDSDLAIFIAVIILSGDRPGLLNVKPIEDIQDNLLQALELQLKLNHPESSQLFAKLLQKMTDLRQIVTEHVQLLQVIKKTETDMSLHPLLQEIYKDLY
zebrafish Thyroid Hormone Receptor beta (TRb), thrb (gene 30607), sequence (Q9PVE4 whole entry, looked up, the tested form may be a part): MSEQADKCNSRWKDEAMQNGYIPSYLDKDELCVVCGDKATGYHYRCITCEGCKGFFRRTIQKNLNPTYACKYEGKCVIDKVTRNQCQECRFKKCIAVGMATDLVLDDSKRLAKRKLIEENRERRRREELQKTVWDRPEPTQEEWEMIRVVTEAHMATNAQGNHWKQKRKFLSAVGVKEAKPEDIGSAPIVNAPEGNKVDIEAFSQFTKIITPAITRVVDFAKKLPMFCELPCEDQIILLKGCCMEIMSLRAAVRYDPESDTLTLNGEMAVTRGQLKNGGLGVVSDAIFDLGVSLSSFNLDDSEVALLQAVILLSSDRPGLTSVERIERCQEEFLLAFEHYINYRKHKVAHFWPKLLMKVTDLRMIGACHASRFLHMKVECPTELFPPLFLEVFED

With `CC(=O)S[C@@H]1CC2=CC(=O)CC[C@]2(C)[C@H]2CC[C@@]3(C)[C@@H](CC[C@@]34CCC(=O)O4)[C@H]12`, the result in [1], in assay [2], in assay [3], in assay [4], in [5] and in assay [7] was inactive. For the same molecule, the outcome in [8], in assay [9], in [10], in assay [11], in [12] and in [13] was inactive. Besides, the AC50 in [6] is 74 µM (active).

For the molecule `O=C(c1ccc(O)cc1O)c1ccc(O)cc1O`, the AC50 in assay [2] was 4.21 µM (active); in assay [3], 2.81 µM (active); in [4], 1.12 µM (active); in assay [14], 8.13 µM (active); in assay [6] it was 2.47 µM (active); in [7] it was 3.02 µM (active). Also, in [8], the AC50 is 2.72 µM (active). Besides, the molecule was classed as inactive in assay [15], in [9], in [16], in assay [11], in [12] and in assay [13].

`CC1(C)C(C=C(Cl)Cl)C1C(=O)OCc1cccc(Oc2ccccc2)c1` (stereo not given): the result in assay [1], in assay [17], in assay [14], in [18], in assay [5] and in assay [15] was inactive. In addition, the result in [10], in [19] and in assay [11] was inactive. Also, the AC50 in assay [3] was 4.5 µM (active); in [4], 18.6 µM (active); in assay [6] it was 100 µM (active); in [7] it was 7.48 µM (active); in [8], 34.8 µM (active).

As to `CCN(Cc1c(F)cccc1Cl)c1c([N+](=O)[O-])cc(C(F)(F)F)cc1[N+](=O)[O-]`, the molecule was classed as inactive in [17], in [2], in assay [14], in assay [5], in [9] and in assay [16]. Also, the molecule was called inactive in assay [10], in assay [19], in [11] and in assay [13]. Also, the half-maximal activity concentration (AC50) in assay [2] is 6.69 µM (active); in assay [3], 2.59 µM (active) and 795 nM (active); in assay [6] it was 10.2 µM (active) and 4.04 µM (active); in assay [7], 1.49 µM (active) and 1.53 µM (active); in [8], 10.1 µM (active) and 2.8 µM (active).
